Hits are enriched below; roughly 8.7% of the tested compounds scored in any of these assays.
PostGolgi yeast = growth inhibition of a yeast mutant, post-Golgi transport screen. post-Golgi transport phenotypic cell assay. inhibition, % at 10 µM. actives 0.9% (n = 98,000);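 note: yeast cells grown in 1536-well plates; yeast grown about 18 h at 30C before absorbance read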
PostGolgi ctrl = inhibits growth of the yeast control strain | actives 5% (n = 98,000) | inhibition, % at 10 µM | efflux-deficient yeast background strain, growth absorbance A615, 16 h
Cav3 T inh = human Cav3.2 channel inhibition, primary screen; O95180; Cav3.2-expressing cells, Fluo-4 calcium fluorescence FDSS; hits give low values; B-score at 10 µM; actives 4% (n = 100,000); AID 449739;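 active = single-dose well whose peak fluorescence ratio is a statistical outlier from its plate by either plate-standardised score or position-corrected B-score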
Smad3 FoxH1 inh = Smad3 (human) transcription factor binding inhibition. P84022. TR-FRET Smad3/Dy647-FoxH1 peptide binding, europium anti-His. inhibition, % at 25 µM. actives 0.29% (n = 88,000);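 active = compounds that reduce the energy-transfer binding signal between the protein and its labelled peptide by more than half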
TNAP act DEA = human TNAP activation, intermediate phosphate acceptor; purified TNAP, CDP-star luminescence, 100 mM DEA, 30 min; hits give high values; scale: 0 levamisole-inhibited, 1 vehicle-only enzyme; activation factor at 20 µM; 64,000 tested, under 10 active; AID 813;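 active = activation factor of at least 2 at 20 µM, relative to controls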
DAT uptake mod = modulates human dopamine transporter uptake under cocaine; LLC-PK1 hDAT cells, [14C]-dopamine uptake with cocaine IC80; actives deviate in either direction; actives 1.3% (n = 110,000); B-score at 10 µM; AID 449768; Q01959;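 active = Z score or B-score, a plate-position-corrected score, falls beyond the plate's 99.7% confidence bounds, in either direction; inactive = both scores lie inside the 99.7% bounds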
Target sequence (Q01959 whole entry, looked up): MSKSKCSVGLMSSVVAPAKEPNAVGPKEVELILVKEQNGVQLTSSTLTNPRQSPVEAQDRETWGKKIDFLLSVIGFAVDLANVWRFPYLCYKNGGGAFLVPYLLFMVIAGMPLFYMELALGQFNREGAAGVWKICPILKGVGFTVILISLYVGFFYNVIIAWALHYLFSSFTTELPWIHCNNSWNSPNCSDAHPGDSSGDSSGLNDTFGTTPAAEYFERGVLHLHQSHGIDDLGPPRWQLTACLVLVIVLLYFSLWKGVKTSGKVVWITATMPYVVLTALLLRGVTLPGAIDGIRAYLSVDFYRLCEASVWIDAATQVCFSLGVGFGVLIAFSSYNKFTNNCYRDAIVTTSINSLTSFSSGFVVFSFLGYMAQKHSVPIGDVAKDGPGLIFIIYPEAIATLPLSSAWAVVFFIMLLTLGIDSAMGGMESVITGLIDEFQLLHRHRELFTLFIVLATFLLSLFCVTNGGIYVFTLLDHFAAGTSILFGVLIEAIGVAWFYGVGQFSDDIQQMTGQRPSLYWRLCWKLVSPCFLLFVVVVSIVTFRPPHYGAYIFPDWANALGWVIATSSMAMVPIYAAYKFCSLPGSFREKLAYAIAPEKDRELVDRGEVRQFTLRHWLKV
Of the large screens only hits and unclear results are named; the others gave an inactive call. Cut-off read from the data, not from the text of the source, unless noted: active = inhibition above about 30%; inactive = the rest.

COc1ccc(OC)c(NC(=O)CN(c2ccc(C(C)C)cc2)S(=O)(=O)c2c(C)noc2C)c1	Cav3 T inh -4.46
COc1cccc(CNCCN2CCOCC2)c1OC	none (no result: TNAP act DEA)
COc1ccc(NC(=O)C2CCCN(S(=O)(=O)c3ccc4c(c3)oc(=O)n4C)C2)cc1OC (stereo not given)	none (no result: TNAP act DEA)
Cc1cccc(-c2cc3nc4c(c(NCc5ccco5)n3n2)CCCC4)c1	PostGolgi ctrl 42 (no result: Smad3 FoxH1 inh, TNAP act DEA)
CC(C)Sc1nc2c(c(=O)n1-c1ccc(F)cc1)SCC2	none
Nc1nc(-c2ccccc2)nn1C(=O)Cc1ccccc1	none
Cc1c(NCc2nc3ccccc3[nH]2)c(=O)n(-c2ccccc2)n1C	none
Cc1[nH]n(-c2ccccc2)c(=O)c1Sc1ccc(Cl)cc1	PostGolgi ctrl 35 (no result: TNAP act DEA)
COc1ccc(CC(=O)NCc2ccccc2Cl)cc1S(=O)(=O)N1CCOCC1	none (no result: Cav3 T inh)
COc1ccc2oc(=O)c(C(=O)N3CCN(c4ccccc4C)CC3)cc2c1	none
O=C1C2C(c3ccccc3)C=CC(c3ccccc3)C2C(=O)N1c1ccncc1 (stereo not given)	PostGolgi ctrl 34 (no result: Smad3 FoxH1 inh, TNAP act DEA)
COC(=O)c1ccccc1NC(=O)c1ccc(COc2cc(C)cc(C)c2)o1	PostGolgi ctrl 31 (no result: Smad3 FoxH1 inh, TNAP act DEA)
Cc1ccc(-c2nn3c(C)nnc3s2)cc1NC(=O)c1cccs1	none
CC(=O)Nc1sc2c(c1C(c1cccs1)N1CCOCC1)CCCC2 (stereo not given)	PostGolgi ctrl 42
Cc1nc2ccccc2n1/N=C/c1cccnc1	none (no result: Cav3 T inh, TNAP act DEA)
O=C(NCc1ccccc1)c1ccc(S(=O)(=O)N2CCCc3ccccc32)cc1	none (no result: TNAP act DEA)
N/C(=N\OC(=O)C(c1ccccc1)c1ccccc1)c1ccccn1	none (no result: PostGolgi yeast, PostGolgi ctrl, TNAP act DEA)
CC(=O)Nc1ccc(NC(=O)CN(c2cccc(C)c2)S(C)(=O)=O)cc1	none (no result: TNAP act DEA)
COc1ccccc1-c1nnc(NC(=O)c2ccc(S(=O)(=O)N(C)Cc3ccccc3)cc2)o1	Cav3 T inh -5.8, DAT uptake mod -8.6
C[C@@H](C(=O)Nc1ccc2ccccc2c1)[C@H]1C[C@]1(C)[C@H](NC(=O)c1cnccn1)c1ccccc1	none (no result: PostGolgi yeast, PostGolgi ctrl, Smad3 FoxH1 inh, TNAP act DEA)
CN(C)/C=C/C(=O)c1nnn(C2CCCCC2)c1NC1CCCCC1	PostGolgi ctrl 31.4 (no result: Smad3 FoxH1 inh)
O=C1CC(c2cccc([N+](=O)[O-])c2)c2ccc3ccccc3c2N1 (stereo not given)	PostGolgi ctrl 54 (no result: Smad3 FoxH1 inh, TNAP act DEA)
COc1ccc(C2CC(=O)C3=C(C2)NC(C)=C(C(=O)Nc2ccccc2C)C3c2coc3ccc(C)cc3c2=O)cc1OC (stereo not given)	PostGolgi yeast 98 (no result: Smad3 FoxH1 inh, TNAP act DEA)
CNC(=S)NNC(=O)c1cccn(Cc2ccc(Cl)c(Cl)c2)c1=O	none (no result: Smad3 FoxH1 inh, TNAP act DEA)
CCCCCc1ccc(CC(=O)Nn2c(C)nc3ccccc3c2=O)cc1	PostGolgi ctrl 41 (no result: TNAP act DEA)
CC12CCC(C(=O)NCc3ccccn3)(OC1=O)C2(C)C (stereo not given)	none (no result: Cav3 T inh)
CCCCn1c(SCC(=O)NC(C)CC)nc2ccc(N3CCOCC3)cc2c1=O (stereo not given)	none (no result: Cav3 T inh, Smad3 FoxH1 inh, TNAP act DEA, DAT uptake mod)
Cc1ccc(C(=O)N(c2ccccc2)C2CC(C)N(C(=O)c3ccco3)c3ccccc32)cc1 (stereo not given)	Cav3 T inh -5.6 (no result: TNAP act DEA)
O=C(CN(Cc1ccco1)C(=O)CNS(=O)(=O)c1ccc(F)cc1)NCc1ccc(F)cc1	TNAP act DEA 6.1
Nc1ccc(Cl)c(NC(=O)c2cccs2)c1	none
CC1COC(c2cccn2Cc2ccccc2Cl)=N1 (stereo not given)	none
O=C1NCCN/C1=C\C(=O)c1ccccc1	none (no result: TNAP act DEA)
Cc1cc2ccccc2c(=O)n1CC(=O)NCC(=O)N1CCN(c2ccccc2F)CC1	Cav3 T inh -3.8
O=C(O)CCc1nn2c3ccccc3nc2n(CCN2CCCCC2)c1=O	none
CCc1ccccc1NC(=O)C1C(c2ccccc2)C1(Cl)Cl (stereo not given)	Cav3 T inh -7.6 (no result: Smad3 FoxH1 inh, TNAP act DEA)
COc1cc(/C=C2/SC(=O)N(Cc3ccccc3Cl)C2=O)ccc1OCc1ccncc1	none (no result: Smad3 FoxH1 inh, TNAP act DEA)
CC(C)Cc1nc(NCCN2CCOCC2)c(C#N)c2c1COC(C)(C)C2	PostGolgi yeast 51, PostGolgi ctrl 100
COc1ccc(C(=O)N2CCCc3ccccc32)cc1	none
CCC(C)c1ccc(OCCCCN2CCOCC2)cc1 (stereo not given)	PostGolgi yeast 70 (no result: TNAP act DEA)
CCc1nccn1S(=O)(=O)c1ccc(OC)c(C)c1C	Cav3 T inh -3.8 (no result: TNAP act DEA)
CCc1ccc(OCC(O)CN2CCN(c3ccccc3)CC2)cc1 (stereo not given)	PostGolgi ctrl 32.6
COc1ccccc1N1CCN(C(=O)CCCC2=NS(=O)(=O)c3ccccc3N2)CC1	none (no result: Cav3 T inh)
COc1ccccc1NC(=O)CN(Cc1ccco1)C(=O)c1ccc(-n2nc(C)cc2C)cc1	none
COc1cc(CN2CCC(C(=O)N3CCN(c4ccccc4F)CC3)CC2)cc(OC)c1OC	none
Cc1cccc(/C=C2/SC(=O)N(Cc3ccccc3Cl)C2=O)n1	PostGolgi ctrl 39 (no result: Smad3 FoxH1 inh, TNAP act DEA)
CCOC(=O)c1c(C)oc2ccc(OCC(N)=O)cc12	none
CCOC(=O)c1sc(NC(=O)CSc2n[nH]c(-c3ccccc3)n2)c(C#N)c1C	PostGolgi ctrl 41 (no result: Cav3 T inh, DAT uptake mod)
CCSC1=C(C#N)C2(CCCC2)C(C#N)=C(N)N1	DAT uptake mod -2.7
COC(=O)C(NC(=O)c1ccco1)(Nc1ccc(Br)cn1)C(F)(F)F (stereo not given)	none
COc1cccc(NC(=O)CSc2nnc(Cc3cccs3)n2-c2ccc(C)cc2)c1	none (no result: TNAP act DEA)
O=C(CN(Cc1ccccc1F)C(=O)Cn1nnc(-c2cccs2)n1)NC1CCCCC1	Cav3 T inh -6.31 (no result: TNAP act DEA)
CCn1c(SCC(=O)N2CCN(c3ccc(Cl)cc3)CC2)nc2ccccc2c1=O	PostGolgi ctrl 55
O=C(NCc1nc2ccccc2[nH]1)C1=C[C@@H](C2CCCCC2)C[C@@H](OCc2ccc(CO)cc2)O1	none (no result: PostGolgi yeast, PostGolgi ctrl, Smad3 FoxH1 inh, TNAP act DEA)
CC(C)NC(=O)c1cnc(Sc2ncc(C(F)(F)F)cc2Cl)n1C	none (no result: TNAP act DEA)
c1ccc(C2=Nn3c(nnc3-c3ccncc3)SC2)cc1	none
COc1cccc(NC(=O)CSc2nnc(CNC(=O)c3ccccc3)n2C)c1	none
CCCCCCCCCC(=O)N/N=C/c1ccc(C)s1	PostGolgi ctrl 33 (no result: Smad3 FoxH1 inh, TNAP act DEA)
O=C(CSc1nc2c(c(=O)n1-c1ccc(Br)cc1)SCC2)NCC1CCCO1 (stereo not given)	none
COc1ccc(-c2c3c(=O)n(C)c(=O)n(C)c3c3nnc4ccccc4n23)cc1	none (no result: PostGolgi yeast, PostGolgi ctrl, Cav3 T inh, DAT uptake mod)
COc1ccc(-c2[nH]c(-c3ccc(C(=O)O)cc3)nc2-c2ccccc2)cc1	DAT uptake mod -2.4 (no result: Smad3 FoxH1 inh, TNAP act DEA)
O=C(C1CCCN(c2nnc(-n3cccc3)s2)C1)N1CCN(c2ccccc2)CC1 (stereo not given)	PostGolgi ctrl 41 (no result: Smad3 FoxH1 inh)
CC1=CC(=C2C(=O)c3ccccc3C2=O)C=C(C)N1Cc1ccco1	PostGolgi ctrl 37 (no result: Cav3 T inh, DAT uptake mod)
Cc1ccc2c(c1)cc(CN(Cc1ccco1)S(=O)(=O)c1ccccc1)c1nnnn12	PostGolgi ctrl 45
Cc1ccc(Cn2ncc3c(N4CCN(c5ccccc5C)CC4)ncnc32)cc1	Cav3 T inh -5.6

Compound activity as filed in PubChem.
